Assay results as given in PubChem BioAssay (NCI).
This is part of a sample that, as a whole, favours compounds with a hit. Of some 83,000 tested, about 20% had one in any assay.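 Each cell line was grown in a 96-well plate and treated with one concentration of compound for 48 hours. Values below 10 were considered active.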 Active and inactive are the calls of the source.

What was measured:
Test in all cases: NCI-60 one-dose screen, 48 h (100 = growth as untreated, 0 = no growth, -100 = all killed)
Conditions in all cases: 10 µM unless noted
NCI-H23 lung = system: NCI-H23 lung
NCI-H226 lung = system: NCI-H226 lung
NCI-H322M lung = system: NCI-H322M lung
HOP-62 NSCLC = system: HOP-62 NSCLC
NCI-H460 lung = system: NCI-H460 lung
HOP-92 NSCLC = system: HOP-92 NSCLC
NCI-H522 lung = system: NCI-H522 lung
A549/ATCC NSCLC = system: A549/ATCC NSCLC
786-0 renal = system: 786-0 renal
COLO 205 colon = system: COLO 205 colon

Measured: growth

CC1(C)N=C(N)N=C(N)N1c1cccc(CCCCc2ccc(Cl)c(S(=O)(=O)F)c2)c1
inactive: NCI-H23 lung 28.4% | NCI-H226 lung 57.1% | NCI-H322M lung 54.9% | HOP-62 NSCLC 33.6% | NCI-H460 lung 21.4% | HOP-92 NSCLC 41.3% | A549/ATCC NSCLC 10.6% | COLO 205 colon 72.7%
active: NCI-H522 lung -9.62% | 786-0 renal 5.96%

CC12CCC(O)CC1=CCC1C2CCC2(C)C(O)CCC12 (stereo not given)
inactive: NCI-H23 lung 111% | NCI-H226 lung 90% | NCI-H322M lung 101% | HOP-62 NSCLC 103% | NCI-H460 lung 101% | HOP-92 NSCLC 85.4% | NCI-H522 lung 94.8% | A549/ATCC NSCLC 109% | 786-0 renal 103% | COLO 205 colon 106%

[Cl][Hg][c]1cc(Br)cc(Br)c1
inactive: NCI-H23 lung 61.8% | NCI-H226 lung 99.9% | NCI-H322M lung 80% | HOP-62 NSCLC 31.7% | NCI-H460 lung 32.2% | HOP-92 NSCLC 11.2% | A549/ATCC NSCLC 68% | 786-0 renal 26.3% | COLO 205 colon 91%
active: NCI-H522 lung -30.4%

O=[N+]([O-])c1ccc(OP(=O)(CCl)N(CCCl)CCCl)cc1 (stereo not given)
inactive: NCI-H23 lung 108% | NCI-H226 lung 98.9% | NCI-H322M lung 103% | HOP-62 NSCLC 93.5% | NCI-H460 lung 105% | HOP-92 NSCLC 114% | NCI-H522 lung 74.8% | A549/ATCC NSCLC 102% | 786-0 renal 97.9% | COLO 205 colon 112%

O=C1OCC2=C1C(c1ccccc1)c1cc3c(cc1N2)OCO3 (stereo not given)
active: NCI-H226 lung -9.94% | NCI-H460 lung 5.45% | NCI-H522 lung -40.3% | COLO 205 colon -65.7%
inactive: NCI-H23 lung 16.1% | NCI-H322M lung 46.9% | HOP-62 NSCLC 15% | HOP-92 NSCLC 30.8% | A549/ATCC NSCLC 12.6% | 786-0 renal 15.9%

COc1cccc2c1c(C(=O)C(=O)Nc1ccn[nH]1)cn2Cc1ccc(F)cc1
inactive: NCI-H23 lung 96.4% | NCI-H226 lung 76.4% | NCI-H322M lung 97.8% | HOP-62 NSCLC 103% | NCI-H460 lung 77.6% | HOP-92 NSCLC 87% | NCI-H522 lung 96.8% | A549/ATCC NSCLC 86.3% | 786-0 renal 92.4% | COLO 205 colon 103%

COc1ccc([As]=[As]c2ccc(OC)c(NCS(=O)(=O)O)c2)cc1NCS(=O)(=O)O (stereo not given)
inactive: NCI-H23 lung 23.3% | NCI-H226 lung 61.9% | NCI-H322M lung 95.6% | HOP-62 NSCLC 39.7% | NCI-H460 lung 88.2% | A549/ATCC NSCLC 69.4%
active: HOP-92 NSCLC -21.9% | NCI-H522 lung -32.9% | 786-0 renal -46.4% | COLO 205 colon 2.8%

Nc1nc([Se])c2ncn(C3OC(CO)C(O)C3O)c2n1 (stereo not given)
inactive: NCI-H23 lung 51% | NCI-H226 lung 78.5% | NCI-H322M lung 84.3% | HOP-62 NSCLC 12.3% | NCI-H460 lung 27.4% | HOP-92 NSCLC 43% | NCI-H522 lung 71.6% | A549/ATCC NSCLC 102% | 786-0 renal 29.4% | COLO 205 colon 124%

Cc1cc(C)cc(Nc2nc3c(s2)CC[C@@]2(C)C3=CC[C@@H]3[C@@H]2CC[C@]2(C)C(=O)CC[C@@H]32)c1
inactive: NCI-H23 lung 76.9% | NCI-H226 lung 49.9% | NCI-H322M lung 79.9% | HOP-62 NSCLC 90% | NCI-H460 lung 49.5% | HOP-92 NSCLC 70.7% | NCI-H522 lung 66.1% | A549/ATCC NSCLC 72.9% | 786-0 renal 31% | COLO 205 colon 92.5%

O=C(Nc1ccc([As]=[As]c2ccc(NC(=O)c3ccccc3)cc2)cc1)c1ccccc1 (stereo not given)
active: NCI-H23 lung -71.3% | NCI-H226 lung -85.5% | NCI-H322M lung -76.8% | HOP-62 NSCLC -96.7% | NCI-H460 lung -30.5% | HOP-92 NSCLC -93.1% | NCI-H522 lung -75.9% | A549/ATCC NSCLC -63.2% | 786-0 renal -94.3% | COLO 205 colon -83.4%

CCOC(=O)CCC(NC(=O)C(Cc1ccc(N(CCCl)CCCl)cc1)NC=O)C(=O)OCC (stereo not given)
inactive: NCI-H226 lung 57.5% | NCI-H322M lung 88% | HOP-62 NSCLC 113% | A549/ATCC NSCLC 61.8% | COLO 205 colon 111%
active: NCI-H23 lung 1.98% | NCI-H460 lung 8.71% | HOP-92 NSCLC -2.74% | NCI-H522 lung -67.6% | 786-0 renal -40.8%

OCCNC(Cc1ccccc1)c1ccc2c(c1)OCO2 (stereo not given)
inactive: NCI-H23 lung 100% | NCI-H226 lung 96.5% | NCI-H322M lung 98.4% | HOP-62 NSCLC 77.7% | NCI-H460 lung 106% | HOP-92 NSCLC 73.1% | NCI-H522 lung 67.5% | A549/ATCC NSCLC 90.8% | 786-0 renal 95.5% | COLO 205 colon 91%

CCCCCCCCCCCCCCCCCCOc1ccccc1COP(=O)(O)OOCC[N+](C)(C)C
active: NCI-H23 lung 1.55% | HOP-62 NSCLC 3.04% | HOP-92 NSCLC -27.7% | 786-0 renal 9.57% | COLO 205 colon -30.3%
inactive: NCI-H226 lung 42% | NCI-H322M lung 87.6% | NCI-H460 lung 37.1% | NCI-H522 lung 21% | A549/ATCC NSCLC 35.1%

CN(CCCCN(C)CCOS(C)(=O)=O)CCOS(C)(=O)=O
inactive: NCI-H23 lung 84% | NCI-H226 lung 75% | NCI-H322M lung 105% | HOP-62 NSCLC 84.7% | NCI-H460 lung 35.2% | HOP-92 NSCLC 86.3% | NCI-H522 lung 81.3% | A549/ATCC NSCLC 78.9% | 786-0 renal 100% | COLO 205 colon 74.2%
